We go through ten compounds from PubChem BioAssay AID743195 (National Center for Advancing Translational Sciences (NCATS), 2013).

The list shows a part of the results. Inconclusive results are not listed. Calls of active or inactive are those of the source. Calls follow the shape of the dose curve; as a rule, active = well fitted inhibition curve with a large enough effect; inconclusive = small, poorly fitted or top-dose-only effect; inactive = no such curve, though single readings can be large or run the other way.

The experiment deals with Aldehyde dehydrogenase 1A1 (Homo sapiens) (UniProt P00352). The experiment can be described thus: Extended Characterization of HPGD Inhibitors: Counterscreen Against ALDH1A1. Conditions: recombinant ALDH1A1, NADH fluorescence, propionaldehyde/NAD+. An excerpt: The central role of HPGD is to inactivate prostaglandins such as prostaglandin E2 (PGE2) or prostaglandin D2 (PGD2). These prostaglandins are involved in a number of processes, including inflammation, differentiation, and cellular signaling, which makes HPGD an important target for pharmacological intervention. Aldehyde dehydrogenase 1 family, member A1 (ALDH1A1) catalyzes the NAD+ dependent oxidation of a variety of endogenous and exogenous aldehydes to the corresponding carboxylic acids. The enzyme is the critical step in the metabolic activation of retinoic acid, which plays an essential role as a nuclear receptor ligand. […] ALDH1A1 shares some homology with HPGD, and it served as a suitable anti-target of HPGD to determine chemical probe selectivity. The assay system is similar to the HPGD primary screening protocol. Inhibition of ALDH1A1 activity was screened by utilizing propionaldehyde as an electron donor and NAD+ as an electron acceptor/cofactor. An increase in the fluorescence intensity due to conversion of NAD+ to NADH was used to measure the enzyme activity. NIH Chemical Genomics Center [NCGC] NIH Molecular Libraries Probe Centers Network [MLPCN] MLPCN Grant: MH084681 Assay Submitter (PI): Structural Genomics Consortium
Aldehyde dehydrogenase 1A1 (Homo sapiens), sequence (P00352 whole entry, looked up): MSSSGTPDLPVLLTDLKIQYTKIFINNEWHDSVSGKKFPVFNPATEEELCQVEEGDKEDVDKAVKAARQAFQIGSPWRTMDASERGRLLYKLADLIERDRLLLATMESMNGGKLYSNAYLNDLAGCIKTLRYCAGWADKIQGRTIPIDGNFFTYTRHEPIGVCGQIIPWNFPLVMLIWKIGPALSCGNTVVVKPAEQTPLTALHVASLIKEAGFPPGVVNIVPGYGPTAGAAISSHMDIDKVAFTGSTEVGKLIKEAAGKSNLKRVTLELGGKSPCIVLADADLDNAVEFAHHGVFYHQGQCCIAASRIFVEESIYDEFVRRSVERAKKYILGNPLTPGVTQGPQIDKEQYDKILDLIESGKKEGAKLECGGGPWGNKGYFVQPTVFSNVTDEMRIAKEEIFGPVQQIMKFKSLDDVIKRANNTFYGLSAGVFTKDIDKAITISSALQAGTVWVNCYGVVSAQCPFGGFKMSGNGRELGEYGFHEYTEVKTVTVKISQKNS
3 uL of enzyme (final concentration 50 nM) or buffer were dispensed into a 1,536-well solid-bottom black plate (Greiner Bio One, Monroe, NC) followed by pin-tool transfer (23 nL) of compound (final concentration range 324 pM to 57.2 uM) and control (Bay 11-7085 (CID-5353432), final concentration range 1.31 nM to 2.86 uM). Samples were incubated (RT, protected from light) for 15 minutes followed by a 1 uL substrate addition of NAD+ and Propionaldehyde (final concentrations of 1 mM and 80 uM, respectively). Plates were centrifuged at 1,000 rpm for 15 seconds, then read in kinetic mode on a ViewLux High-throughput CCD imager (Perkin-Elmer) equipped with standard UV fluorescence optics (340 nm excitation, 450 nm emission) for 10 minutes at 5 minute intervals. Data were normalized (Read […] - Read 10 min) against no-enzyme (positive) and enzyme-containing (neutral) wells.
(A counterscreen serves to expose hits that act by an unwanted route or on another target.)
As to `FC(F)(F)c1cccc(N2CCN(C(=S)Nc3ccncc3)CC2)c1`, the Potency was 27.1 µM (active). With `Cc1cc(C)nc(NC(=S)N2CCN(c3cccc(C(F)(F)F)c3)CC2)c1`, the Potency was 15.2 µM (active). With `Cc1cc(C)nc(NC(=S)N2CCN(c3cccc(C#N)c3)CC2)c1`, the Potency was 3.83 µM (active).

`Cc1ccc(N2CCN(C(=S)Nc3cc(C)ccn3)CC2)cc1`: the Potency is 3.83 µM (active). As to `Cc1cc(C)nc(NC(=S)N2CCN(c3ccc(Cl)cc3C(F)(F)F)CC2)c1`, the Potency is 7.64 µM (active). Regarding `Cc1cc(C)nc(NC(=S)N2CCN(c3ccc(Cl)cc3F)CC2)c1`, the Potency was 4.82 µM (active). Regarding `COc1cccc(NC(=S)N2CCN(c3ccc(Cl)cc3Cl)CC2)n1`, the Potency was 1.08 µM (active). With `Cc1cc(C)nc(NC(=S)N2CCN(c3ccc4nonc4c3)CC2)c1` the figure was 12.1 µM (active); with `COc1cccc(NC(=S)N2CCN(c3ccccc3C(F)(F)F)CC2)n1`, 2.15 µM (active). Regarding `COc1ccnc(NC(=S)N2CCN(c3ncc(C(F)(F)F)cc3Cl)CC2)c1`, the Potency was 1.92 µM (active).
